Potency data for 40 molecules are collected here from PubChem BioAssay AID720518 (National Center for Advancing Translational Sciences (NCATS), 2013).

Each structure is given as a SMILES string. Records with an inconclusive call do not appear. A call without a number means that no potency is given here. Calls of active or inactive are those of the source. Calls come from the whole dose curve.

This assay can be described thus: qHTS for Inhibitors of Cell Surface uPA Generation: Wild-type Protective Antigen (WT-PrAg) Counterscreen for Cherry-picked Compounds. To be noted: cells, WT protective antigen toxicity counterscreen; series mostly up to 115 µM. (In qHTS, concentration-response curves come from the screen itself.)
As for `COc1cc(NS(=O)(=O)c2ccc(NC(=S)NC(=O)COc3ccccc3OC)cc2)nc(OC)n1`, the Potency entry was “inactive”.

On to `OC(COc1ccc(Br)cc1)CN1CCN(c2ccccc2)CC1` (stereo not given), for which the Potency entry was “inactive”.

Turning to `Cc1ccc(S(=O)(=O)NCC(=O)N/N=C/c2ccc(Cl)cc2)cc1`, the Potency result is “inactive”.

With `COC(=O)C1=C(c2cccc(OC)c2OC)C[C@@H]2CC[C@H]1N2C(=O)NC1CC1`, the Potency entry is “inactive”.

With `CCOC(=O)Cn1c(=O)cc(C)c2cccc(C)c21`, the Potency result was “inactive”.

For `CN(Cc1ccc(C(C)(C)C)cc1)C(=O)Cc1ccc(S(=O)(=O)N2CCOCC2)s1`, the Potency result was “inactive”.

For the molecule `Cc1cc(=O)[nH]c(=S)[nH]1`, the Potency entry is “inactive”.

On to `CCOc1ccc(C(=O)NCC(=O)N2CCN(C/C=C/c3ccccc3)CC2)cc1OCC`, for which the Potency entry is “inactive”.

Regarding `CCC(C(=O)NCc1ccc(C)cc1)c1ccccc1` (stereo not given), the Potency entry is “inactive”.

As for `COc1ccc(Cc2nnc(Nc3ccc(C)cc3)o2)cc1OC`, the Potency result is “inactive”.

Turning to `O=C(NCCCN1CCCC1=O)c1cccc(Oc2ccccc2)c1`, the Potency result was “inactive”.

As to `CCCS(=O)(=O)c1ccc(COC(=O)Cc2ccc([N+](=O)[O-])cc2)cc1`, the Potency entry is “inactive”.

Turning to `O=C(CN1CCOC1=O)N1CCCC(Nc2ccc(F)c(F)c2)C1` (stereo not given), the Potency entry is “inactive”.

Regarding `CCOCCOc1cc(NCc2ccccc2)c2ncn(C(C)C)c2c1`, the Potency result is “inactive”.

In the case of `Cc1ccc(C(=O)NNC(=O)CNc2cccc(Cl)c2)cc1`, the Potency entry was “inactive”.

Take `O=C(NNC(=O)C1CC(c2cccs2)=NO1)Nc1ccccc1` (stereo not given): the Potency result was “inactive”.

With `COc1ccccc1C(=O)NCCC(=O)NCC(c1ccc(F)cc1)N1CCOCC1` (stereo not given), the Potency result was “inactive”.

Turning to `CCn1c(SC(C)C(=O)NC2CCCC2)nc2cc(S(N)(=O)=O)ccc21` (stereo not given), the Potency result is “inactive”.

`CC1(CC(=O)N/N=C/c2cc(Br)c(O)cc2O)OCCO1`: the Potency result is “inactive”.

Turning to `O=C(C1CCN(c2nnc(N3CCCC3=O)s2)CC1)N1CCN(c2cccc(C(F)(F)F)c2)CC1`, the Potency result is “inactive”.

On to `CC(C)Cn1cnc2c(N)nc3ccccc3c21`, for which the Potency entry is “inactive”.

As for `CCCCNc1nnc(SCC(=O)c2c(N)n(CCC)c(=O)[nH]c2=O)s1`, the Potency result was “inactive”.

As for `CCN(CC)CCCNC(=O)c1cn(C)c(=O)c2c1c1ccccc1n2C`, the Potency result is “inactive”.

Turning to `O=S(=O)(NCCc1ccccc1F)c1cccc(S(=O)(=O)N2CCOCC2)c1`, the Potency entry is “inactive”.

With `O=C(C[C@@H]1C/C=C\C[C@H](Cc2ccc(F)cc2)C(=O)OC[C@H]2CCCN2C1=O)N[C@H](CO)Cc1ccccc1`, the Potency result is “inactive”.

With `CCN(CC)C(=O)Cn1cc(/C=C(\C#N)C(=O)NC2CC2)c2ccccc21`, the Potency entry is “inactive”.

On to `O=C(c1cc(COc2c(F)cccc2F)on1)N1CCc2ccccc2C1`, for which the Potency result is “inactive”.

`O=P1(NCCCl)OCCCN1CCCl` (stereo not given): the Potency entry is “inactive”.

Turning to `NC(=O)c1ccccc1NC(=O)CC12CC3CC(CC(C3)C1)C2`, the Potency entry is “inactive”.

With `Cc1ccc(N=C2SCCCN2C(=O)c2cccc(N3C(=O)CCC3=O)c2)cc1Cl`, the Potency entry was “inactive”.

Regarding `Cc1ccc(C)c(N2N=C(C(=O)N(CC(C)C)c3c(N)n(Cc4ccccc4)c(=O)[nH]c3=O)CCC2=O)c1`, the Potency entry is “inactive”.

For `Cc1nc2ncccn2c1-c1csc(Nc2ccc(S(N)(=O)=O)cc2)n1`, the Potency result is “inactive”.

Turning to `Cc1ccc(Cl)c(N/C=C/C(=O)c2ccccc2)c1`, the Potency result was “inactive”.

Turning to `Cc1nc(NC2CCCCC2)c2nnn(Cc3ccccc3Cl)c2n1`, the Potency entry is “inactive”.

As for `COC(=O)CSc1nc(N2CCOCC2)c2c(c1C#N)CCCC2`, the Potency result is “inactive”.

As to `Cc1ccc(/C=N/NC(=O)c2ccc3nc[nH]c3c2)s1`, the Potency entry is “inactive”.

`C[C@H](CO)N1C[C@H](C)[C@H](CN(C)S(=O)(=O)c2cn(C)cn2)Oc2ccc(NC(=O)Nc3ccc(C(F)(F)F)cc3)cc2CC1=O`: the Potency result is “inactive”.

For `CC(=O)Nc1ccc(NC(=O)CCCCCN2C(=O)c3ccccc3C2=O)cc1`, the Potency entry is “inactive”.

On to `O=C(CSc1ccc([N+](=O)[O-])cn1)Nc1nccs1`, for which the Potency result is “inactive”.

On to `CCOC(=O)C1CCN(C(=O)COC(=O)c2c(C)c(CC)nc3ccccc23)CC1`, for which the Potency entry is “inactive”.
